Screening results from PubChem.
UGM FP inh = inhibitors of M. tuberculosis UDP-galactopyranose mutase; purified UGM, fluorescence polarization probe displacement; 320,000 compounds, 0.06% hits; inhibition, % at 10 µM; P9WIQ1; AID 504406; in the data active = inhibition above about 10%, passing the limit was not always enough
Mtb FBA inh = Mtb fructose-bisphosphate aldolase inhibition; 360,000 compounds, 2.3% hits; P9WQA3; purified M. tuberculosis FBA, fluorescence read-out; AID 588726; inhibition, % at 1 µM;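 also: 0% = vehicle and 100% = reference inhibitor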
FadD28 FP inh = inhibitors of Mycobacterium tuberculosis FadD28 bisubstrate binding. FadD28 bisubstrate probe binding, fluorescence polarization. inhibition, % at 12.5 µM. 360,000 compounds, 0.22% hits. AID 588549; in the data active = inhibition above about 8.5%, passing the limit was not always enough
GDH-TPI counter-1 = counter-screen for M. tuberculosis FBA inhibitors: GDH-TPI coupled enzymes | GDH-TPI coupled enzyme counterscreen, NADH absorbance | inhibition, % at 4.8 µM | 360,000 compounds, 1.2% hits | AID 588335; in the data active = inhibition above about 30%;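 also: 0% = DMSO wells and 100% = wells lacking the enzyme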
Mtb betalactam = beta-lactam sensitization of Mtb H37Rv. M. tuberculosis H37Rv growth with meropenem, percent inhibition. inhibition, % at 25 µM. 330,000 compounds, 0.27% hits; call rule not given here;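 also: growth measured after seven days incubation then overnight dye step; 0% = bacteria only wells and 100% = bacteria with antibiotic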
Rv3671c protease = inhibitors of M. tuberculosis serine protease Rv3671c; P9WHR9; inhibition, % at 5.96 µM; 320,000 compounds, 0.048% hits; AID 2606; in the data active = inhibition above about 38%;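 also: extracellular domain of Rv3671c used as enzyme; 0% = enzyme with DMSO and 100% = no enzyme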
Target sequence (P9WHR9 whole entry, looked up, the tested form may be a part): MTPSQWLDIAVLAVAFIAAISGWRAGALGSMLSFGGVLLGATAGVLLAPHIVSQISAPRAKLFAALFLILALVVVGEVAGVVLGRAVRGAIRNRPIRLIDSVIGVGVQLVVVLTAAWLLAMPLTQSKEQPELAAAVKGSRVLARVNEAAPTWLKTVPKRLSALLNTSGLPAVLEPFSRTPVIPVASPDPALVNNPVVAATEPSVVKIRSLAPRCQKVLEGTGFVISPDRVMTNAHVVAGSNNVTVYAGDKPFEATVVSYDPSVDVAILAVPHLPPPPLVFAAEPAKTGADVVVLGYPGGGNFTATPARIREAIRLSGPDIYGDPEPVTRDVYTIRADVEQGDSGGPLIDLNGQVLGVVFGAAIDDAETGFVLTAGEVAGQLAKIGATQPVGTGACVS
Mtb FBA inh conf = Mtb FBA inhibition, confirmed; shares compounds with Mtb FBA inh; purified M. tuberculosis FBA, fluorescence read-out; inhibition, % at 1 µM; 5,600 compounds, 78% hits; AID 651616;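 also: 0% = vehicle wells and 100% = reference inhibitor wells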
GDH-TPI counter-2 = counter-screen for M. tuberculosis FBA inhibitors: GDH-TPI coupled enzyme inhibition; shares compounds with Mtb FBA inh; AID 652141; GDH-TPI coupled enzyme counterscreen, fluorescence; 5,600 compounds, 81% hits; inhibition, % at 1 µM; in the data active = inhibition above about 10%
GDH-TPI DR = inhibits GDH-TPI coupling enzymes in dose response. shares compounds with Mtb FBA inh. GDH-TPI coupled enzyme assay, fluorescence, artifact counterscreen. IC50, µM. AID 652145. 170 compounds, 79% hits; call rule not given here
The depositor's hits bear a star; ? = inconclusive; / = no result given; + = active, no number. In the library only some 3.7% were active in any assay of this set; here they are far more common. Rule as the data show it, unless noted: active = inhibition above about 27%; inactive = the rest.

SMILES	UGM FP inh	Mtb FBA inh	FadD28 FP inh	GDH-TPI counter-1	Mtb betalactam	Rv3671c protease	Mtb FBA inh conf	GDH-TPI counter-2	others
CC(=O)Nc1cccc2cc(O)ccc12	/	-1	-1	11	/	/	/	/
O=c1[nH]c(C2CCCN(S(=O)(=O)c3ccc(F)cc3)C2)nc2c1nnn2Cc1ccc(F)cc1 (stereo unspecified)	0	-1	-5	-7	9	5	/	/
CCc1nc2c(OCc3cc(Cl)cc(Cl)c3)cccn2c1N(C=O)Cc1ccc(OC)cc1	/	-1	-7	-16	/	/	/	/
CC1(C(=O)NS(=O)(=O)C2CC2)CCN(C(=O)c2ccc3c(c2)OCO3)C1 (stereo unspecified)	/	3	-2	2	/	/	/	/
O=C(NC1CCCC1)c1cc2c(ccc3ccccc32)o1	-4	40*	-1	-3	69	-8	107*	80*
CC1(c2ccc(Cl)cc2)NC(=O)N(CC(=O)NC2CCCCC2)C1=O (stereo unspecified)	2	1	-2	-1	-5	-1	/	/
CN(C)CCNC(=O)c1cccc(-c2cccc3nncn23)c1	/	71*	-1	0	/	/	134*	88*
COc1cc(/C=C2\SC(c3ccc(C)cc3)=NC2=O)cc(OC)c1O	-1	-4	4	13	1	4	/	/
CCOc1ccc(-c2cc(C)[n+](CCO)c(-c3ccc(OCC)cc3)c2)cc1	1	63*	-3	28	-3	3	67*	49*
CCCC(=O)Nc1ccc2c(c1)C(=O)NC2=O	2	33*	-3	1	-1	3	115*	88*
Cc1cc2c(cc1C)N[C@]1(C[C@H]3CCCC(=O)N4CC[C@@H](C1)[C@@H]34)C(=NC(C)(C)CC(C)(C)C)N2	/	1	-3	1	/	/	/	/
O=C1NC(=O)c2cc(NC(=O)C3CCCO3)ccc21 (stereo unspecified)	2	38*	-1	6	2	0	11	0	GDH-TPI DR=4.2*
COc1ccc2c(Cl)c(C(=O)NCCc3ccc(S(N)(=O)=O)cc3)sc2c1	-1	1	-1	16	-3	-16	/	/
Cc1ccc(C2C=C(c3ccccc3)Nc3ncnn32)cc1 (stereo unspecified)	0	30*	-1	0	-17	-11	38*	26*
COc1cccc(C(O)c2ncc(-c3cccc4ccccc34)[nH]2)c1 (stereo unspecified)	/	48*	-5	-12	/	/	56*	47*
CC(C)(C)c1cc(NCCCn2ccnc2)n2ncc(-c3ccc(Cl)cc3)c2n1	2	61*	-3	14	99	8	60*	41*
O=C(c1cccn2c(=O)c3cc(Cl)ccc3nc12)N1CCOCC1	-3	45*	-1	18	?	-6	-3	-4
CCCCn1c(N)nc2ccccc21	1	0	-2	1	4	5	/	/
Nc1nccnc1C(=O)OCC(=O)NCCc1ccc(Cl)cc1	2	102*	/	2	-4	3	-5	-5
CC(C)Cn1cc(C(=O)N2CCC(C)CC2)c2c3ccccc3n(C)c2c1=O	1	26	1	9	-4	-1	/	/
NC1=NN=C(N2N=C(c3ccc(Br)cc3)CC2(O)C(F)(F)F)n2ncnc2C1 (stereo unspecified)	3	56*	1	5	6	-5	-1	-2
O=C(NC1CCCCC1)C(c1ccnc2ccccc12)N1CCc2ccccc2C1 (stereo unspecified)	/	3	1	/	/	/	/	/
Cc1ccc(CNC(=O)c2cc3c(=O)n4ccccc4nc3n(Cc3ccco3)c2=N)cc1	0	63*	-1	22	63	0	54*	48*
C[C@@H](C(=O)N=c1sc2ccccc2n1C)N1C(=O)C2CC=CCC2C1=O (stereo partly specified)	/	0	-1	10	/	/	/	/
Cc1nn(C)cc1-c1cc(C(=O)O)c2ccccc2n1	-2	82*	-1	7	-2	-4	18	7	GDH-TPI DR=3.3*
COCCNC(=O)c1cc2c(s1)-c1ccc(Cl)cc1SC2	-4	46*	-7	3	-3	/	174*	160*
COC(=O)C12CCc3cc(OC)ccc3C1=CC(=O)C2 (stereo unspecified)	/	95*	0	34*	/	/	95*	94*
